DT40 TDP1 no CPT: qHTS for Inhibitors of human tyrosyl-DNA phosphodiesterase 1 (TDP1): qHTS in cells in absence of CPT; DT40 Tdp1-/- hTDP1 cells, no CPT, ATP luminescence, 48 h; Potency, µM (series often up to 46.2 µM), for the others: at the highest dose activity change, negative = growth inhibition, hits mostly inhibitors; 15% of 420,000 active; also: potency is read from the fitted curve at half-maximal effect; nearly all actives have a fitted effect of over 55% in size
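Growth kinetics read by CellTiter-Glo luminescence after ≥48 hr at 37 °C. Cells: DT40 Tdp1-/- stably carrying human TDP1, 400 per well, compound exposure in the absence of CPT (DMSO vehicle).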
HT1080 IDH1KD tx: HT-1080 IDH1 knockdown cell toxicity (counter line); 2% of 360,000 active; Potency, µM (highest dose often 46.1 µM), for inactives: top-dose activity, negative = toxicity, actives largely listed as cytotoxic; AID 686971; HT-1080 IDH1 knockdown viability, ATP luminescence, 48 h;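 also: potency is read from the fitted curve at half-maximal effect; 0% = DMSO wells and -100% = cell-free medium wells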
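IDH1KD HT-1080 cells, 750/well, RPMI + 5% FBS; compound pinned after 2 h settling; 48 h, 37 °C; CellTiter-Glo luminescence; % activity normalised to DMSO and no-cell wells; curves fitted, classed by r2 and efficacy.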
IL1B secr inh: blocks inflammasome-driven IL-1 beta release. activity change, % at 57.5 µM. AID 743279. 4.7% of 360,000 active. THP-1 LPS/ATP IL-1B secretion, AlphaLISA, 16 h; active compounds read low; in the data active = activity change below about -50%; inconclusive = mostly about -30% to -49%
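THP-1 cells pretreated 1 hr with compounds (up to 57.5 uM final), then stimulated with LPS (250 ng/mL final) plus ATP (1.25 mM final); secreted IL-1B measured by AlphaLISA after 16 hr, decreased signal indicating inhibition.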
HT1080NT lethal: kills 2HG-producing HT-1080-NT fibrosarcoma cells | HT-1080-NT fibrosarcoma viability, CellTiter-Glo ATP luminescence, 48 h | Potency, µM (series often up to 46.1 µM), inactives show top-dose activity, negative = less viability, most hits filed as cytotoxic | 1.6% of 360,000 active;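 also: NT is the 2HG producing partner of a matched IDH1 knockdown line; potency is read from the fitted curve at half-maximal effect; 0% = DMSO-treated cells and -100% = media-only wells without cells; nearly all actives have a fitted effect of over 55% in size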
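A 48-hour cytotoxicity screen used HT-1080-NT cells plated 2 hours before compound delivery. ATP-based CellTiter-Glo luminescence measured viability, normalized to DMSO and no-cell controls.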
TDP1 cell CPT: DT40-hTDP1 cell growth loss with CPT; chicken DT40 Tdp1-/-;hTDP1 cells + 20 nM CPT, ATP luminescence, 48 h; Potency, µM (titrated, usually from 46.2 µM), without a hit: top-dose activity change, negative = growth inhibition, usual class: inhibitors; 12% of 420,000 active; also: potency is read from the fitted curve at half-maximal effect; nearly all actives have a fitted effect of over 55% in size
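Chicken DT40 Tdp1-/- cells stably complemented with human TDP1 were seeded at 400 cells/well in medium containing 20 nM camptothecin, exposed to pin-transferred compounds, and grown at 37 °C for at least 48 hr. Viability was read as ATP luminescence.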
* marks the source's active call; other numbers are inactive results; ? = inconclusive; nt = no result given; ! = a repeat was not active; [ ] = another dose, or the depositor's remark. Shown are actives, neighbours in structure and some others; about 19% of the full set was active somewhere. Unless noted, calls follow the shape of the dose curve; as a rule, active = well fitted curve in the direction sought with a large enough effect; inconclusive = small, poorly fitted or top-dose-only effect, or another doubt; inactive = no such curve, though single readings can be large; an effect the other way counts as inactive or inconclusive. Unless noted, % is scaled to controls: 0 for no effect and ±100 for the full control effect.

SMILES | DT40 TDP1 no CPT | HT1080 IDH1KD tx | IL1B secr inh | HT1080NT lethal | TDP1 cell CPT
Cc1noc(C)c1COC(=O)C1CCN(S(=O)(=O)c2c(Cl)cccc2Cl)CC1 | -0.2% | 17.9% | 8.5 | 11.0% | -2.1%
Cc1cccn2c(=O)c(C(=O)NC3CC(C)CC(C)(C)C3)c(O)nc12 (stereo unspecified) | 7.31µM* | 4.0% | 10.6 | 0.9% | 7.31µM*
CC1CC(C)CN(C(=O)CCNC(=O)Cn2ccc3ccccc3c2=O)C1 (stereo unspecified) | -3.6% | 1.3% | -4.8 | -0.8% | 13.5%
CN(C)/C=N/c1nc(-c2ccc3ccccc3c2)cs1 | -0.5% | -11.6% | -60.6* | -9.0% | -25.1%
CN(Cc1ccon1)Cc1cn(C)nc1-c1cccc(Cl)c1 | ? | -10.0% | 13.3 | -1.9% | ?
COc1ccc(/C=N/NC(=O)c2nc(-c3ccccc3)cc(-c3ccccc3)n2)cc1 | 25.9µM* | -2.0% | -79.5* | -6.5% | ?
O=C(CNCc1ccccc1)Nc1ccc(Oc2ccccc2)cc1 | ? | 6.51µM* | -57.8* | 7.31µM* | 13.9%
Cc1cccc2sc(N(CCCN(C)C)C(=O)c3ccc(Cl)s3)nc12 | ? | ? | -61.8* | -17.7% | 23.1µM*!
COc1cc(OC)cc(C(=O)N2CC(=O)Nc3ccccc32)c1 | 1.3µM* | ? | 37.1 | ? | 1.46µM*
Cc1ccccc1NS(=O)(=O)c1ccc(C(=O)N2CCN(c3ccccc3O)CC2)cc1 | 14.6µM* | 8.2% | ? | 3.4% | 11.6µM*
CCN1CCc2nc3sc(C(=O)c4ccc(F)cc4)c(N)c3cc2C1 | 23.1µM* | nt | nt | nt | ?
COc1ccc(C(=O)Nc2cccc(C(=O)Nc3cc(C)ccn3)c2)cc1 | 20.6µM* | 4.6% | -2.2 | 0.7% | ?
CCc1ccc(NC(=O)CSc2nc(=O)n(CCCN3CCOCC3)c3c2CCCC3)cc1 | -21.7% | 3.7% | ? | 3.1% | -18.5%
CC(C)(C)OC(=O)NCCCC[C@H](NC(=O)c1nc[nH]c1C(=O)NCc1ccc(CNC(=O)OC(C)(C)C)cc1)C(=O)OC(C)(C)C | 16.4µM* | 0.0% | -16.9 | -17.7% | ?
COc1ccc(C2/C=C\CN(CC3CC3)CC(=O)N2Cc2ccc(F)cc2)cc1 (stereo unspecified) | ? | 1.8% | -23.1 | 0.6% | ?
CC(=O)Nc1ccc(NC(=O)c2cc(CN3CCCC3)on2)cc1 | -18.0% | nt | nt | nt | -0.7%
CC(C)COc1ccc(CSCCNC(=S)Nc2ccccc2)cc1 | 14.6µM* | ? | -9.1 | ? | ?
Fc1ccc(NC(=S)NC2CC3CCCC(C2)N3Cc2cccs2)cc1 (stereo unspecified) | -8.0% | -5.0% | ? | -0.5% | 3.4%
CC(=O)NC1(C)CCC2CC1C(C)=NC2(C)C (stereo unspecified) | 3.6% | 5.7% | 30.0 | ? | 3.3%
COc1ccc(NC(=O)Cn2cc(S(=O)(=O)N3CCN(c4ccccc4F)CC3)c3ccccc3c2=O)cc1Cl | -1.3% | nt | nt | nt | 4.0%
COc1cccc(/C=N/NC(=O)CNC(=O)c2ccncc2)c1O | ? | ? | 1.0 | 14.3% | ?
COc1ccc(N2CCN(Cc3nc4scc(-c5ccccc5)c4c(=O)[nH]3)CC2)cc1 | 7.7% | -1.8% | 17.5 | -1.0% | ?
COc1ccc(S(=O)(=O)N2CCC(C(=O)Nc3ccc(OC)c(OC)c3)CC2)cc1C | -17.5% | 1.3% | -9.2 | -0.4% | -13.8%
CCc1ccc(/C=N/NC(=O)c2nnn(-c3nonc3N)c2C(C)C)cc1 | 18.4µM* | -27.5% | 26.9 | -0.5% | ?
O=C(NC1CCCC1)C(c1ccccc1)n1c(-c2cccs2)nc2ccccc21 (stereo unspecified) | ? | -1.7% | -14.7 | -3.9% | ?
SMILES | DT40 TDP1 no CPT | HT1080 IDH1KD tx | IL1B secr inh | HT1080NT lethal | TDP1 cell CPT
COc1ccc(CCNC(=O)COc2ccc(-c3ccc(C#N)cc3)cc2)cc1 | ? | 0.6% | 8.9 | -6.4% | -12.1%
O=C(NCc1cccc(F)c1)C1CCCN(C(=O)N2CCOc3ccccc32)C1 (stereo unspecified) | 0.3% | nt | nt | nt | 1.6%
Brc1ccc2nc(-c3ccco3)c(Cc3ccccc3)n2c1 | ? | ? | -22.5 | ? | ?
C[C@H]1CN([C@@H](C)CO)S(=O)(=O)c2ccc(Br)cc2O[C@@H]1CN(C)C(=O)Cc1ccccc1 | ? | -2.7% | -13.2 | 6.5% | ?
CC1Oc2ccccc2C=C1/C=N/NC(=O)c1ccccc1 (stereo unspecified) | 25.9µM* | -2.1% | -1.0 | -22.5% | 9.2µM*
COc1ccc(/C(C)=N/Nc2nc(C)cc(-c3ccccc3)n2)cc1 | 4.61µM* | ? | -16.0 | ? | 4.11µM*
COc1ccc(S(=O)(=O)N(C)c2ccc(OC(=O)C(C)Oc3ccc(F)cc3)cc2)cc1 (stereo unspecified) | -10.7% | -14.2% | 9.4 | -5.6% | -6.4%
O=C(N/N=C/c1ccc[nH]1)c1ccccc1OCc1ccccc1Cl | ? | -9.1% | -90.2* | -3.0% | ?
Cc1noc(C)c1S(=O)(=O)N1CCCCC1c1cc(C(=O)Nc2cccc3c2CCCC3)no1 (stereo unspecified) | 20.6µM* | 8.7% | -4.7 | 12.1% | ?
Cc1noc(NS(=O)(=O)c2ccc(NC(=O)C(F)(F)C(F)(F)C(F)(F)F)cc2)c1C | -11.7% | 0.4% | 31.0 | 27.0% | -11.4%
Cc1ccc(CNCc2c(C(=O)O)n(Cc3ccc(C)cc3)c3cc(C)ccc23)cc1 | ? | nt | nt | nt | 23.1µM*
CNC(=O)c1c(NC(=O)c2cc(=O)c3ccccc3o2)sc2c1CCC2 | -0.2% | nt | nt | nt | 0.9%
CC(C)(C)OC(=O)C[C@H]1C/C=C\C[C@@H](CC(=O)N(CCO)Cc2ccccc2)C(=O)N[C@@H](c2ccccc2)COC1=O | ? | -0.7% | -3.7 | -0.9% | ?
COc1cccc(N2CCN(c3nc(-c4ccccc4C)cc(=O)[nH]3)CC2)c1 | ? | ? | -73.4* | ? | -48.8%
CCOc1ccc(-c2nc(-c3ccccc3)c(-c3ccccc3)[nH]2)cc1OCC | 18.4µM* | nt | nt | nt | 20.6µM*
O=C(c1cc(COc2ccc(F)cc2F)on1)N1CCSCC1 | -24.3% | 16.8% | -4.4 | 18.8% | 13.7%
CCOC(=O)c1c(C)[nH]c(C(=O)OC(C)C(=O)NCc2ccccc2)c1C (stereo unspecified) | -15.9% | -0.6% | -9.1 | -6.9% | ?
Cc1ccc(S(=O)(=O)N2CCCCC2CCNC(=O)C(=O)NCCc2ccco2)cc1 (stereo unspecified) | 4.11µM* | 18.4µM* | 7.4 | 10.3µM* | 2.91µM*
